Screens (PubChem BioAssay)
UCHL1 block – inhibitors of human UCHL1 deubiquitinase; P09936; purified UCHL1, Ub-rhodamine cleavage fluorescence; inhibition, % at 20 µM; 47,000 tested, 0.2% active; AID 1645859
USP7 inh – blocks human USP7 ubiquitin-rhodamine cleavage; Q93009; purified USP7, Ub-rhodamine cleavage fluorescence; inhibition, % at 20 µM; 47,000 tested, 0.3% active; AID 1645854
OTUD3 block – human OTUD3 deubiquitinase inhibition | inhibition, % at 25 µM | 47,000 tested, 0.7% active | Q5T2D3 | purified OTUD3, Ub-rhodamine fluorescence, 2 h | AID 1645858
Target sequence (Q5T2D3 whole entry, looked up): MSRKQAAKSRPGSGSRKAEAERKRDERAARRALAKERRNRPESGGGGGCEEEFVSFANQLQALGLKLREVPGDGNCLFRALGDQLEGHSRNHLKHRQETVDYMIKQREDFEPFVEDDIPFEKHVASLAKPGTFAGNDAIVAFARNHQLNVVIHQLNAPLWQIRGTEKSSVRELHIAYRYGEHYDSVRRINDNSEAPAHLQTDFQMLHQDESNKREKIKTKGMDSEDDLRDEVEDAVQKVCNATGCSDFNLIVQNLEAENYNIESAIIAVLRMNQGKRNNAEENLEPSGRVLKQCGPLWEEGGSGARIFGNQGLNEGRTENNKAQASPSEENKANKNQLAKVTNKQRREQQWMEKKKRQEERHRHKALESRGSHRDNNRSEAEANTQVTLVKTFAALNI
USP10 block – inhibitors of human USP10 deubiquitinase. 47,000 tested, 1.1% active. purified USP10, Ub-rhodamine fluorescence, 60 min. AID 1645856. inhibition, % at 20 µM. Q14694
USP8 inh – human USP8 deubiquitinase inhibition; purified USP8, Ub-rhodamine cleavage fluorescence, 30 min; inhibition, % at 20 µM; 47,000 tested, 4.2% active; P40818
The depositor's hits bear a star. An excerpt weighted towards active compounds, which were near 5% of everything screened. Rule as the data show it: active = inhibition above about 30%; inactive = the rest.

SMILES | UCHL1 block | USP7 inh | OTUD3 block | USP10 block | USP8 inh
O=C(COC(=O)c1ccccc1O)Nc1ccc2[nH]c(=O)[nH]c2c1 | 1 | 12 | 6 | 16 | 29
COc1ccc(-c2cc3c(=O)n(CC(=O)Nc4ccccc4C)ccn3n2)cc1 | 4 | 13 | 10 | 29 | 31*
Cc1nn(-c2ccc(Br)cc2)cc1-c1noc(C(=O)N2CCOCC2)n1 | 3 | -119 | 11 | 0 | 17
Cc1ccc(NC(=O)N2CCCN(c3nc4ccc(Cl)cc4s3)CC2)cc1 | 3 | -32 | 13 | 1 | -2
Cc1nn(C)cc1C(C)NC(=O)c1cc2c(s1)CN(C1CC1)C2 (stereo not drawn) | 1 | -4 | -16 | -5 | 31*
O=C1C/C(=C\c2cccc(Br)c2)Cc2ccccc21 | 9 | 13 | 22 | 15 | 21
Cc1ccc(S(=O)(=O)N2CCC(C(=O)Nc3nnc(C)o3)CC2)cc1 | 3 | 1 | 6 | 1 | -8
Cc1nn(-c2ccccc2)c2[nH]c(=O)c(CNc3ccccc3)cc12 | 0 | 8 | -22 | 3 | 4
COc1ccc(Cc2nnc(Nc3ccc(F)cc3)[nH]c2=O)cc1 | 0 | 8 | 0 | 25 | 52*
COc1cn(-c2ccc(F)cc2)nc1C(=O)Nc1ccc(Cl)cc1Cl | 24 | 11 | 16 | 11 | 49*
COc1cccc(NC(=O)C2C3C=CC4(O3)C2C(=O)N(CCc2ccc(Cl)cc2)C4C(=O)NC2CCCCC2)c1 (stereo not drawn) | 2 | 7 | 9 | 35* | 50*
Cc1ccc(NCc2cc3c(-c4ccc(F)cc4)nn(-c4ccccc4)c3[nH]c2=O)cc1C | 1 | 17 | -1 | 6 | 77*
CN(Cc1ccccc1)C(=O)Cn1c(=O)[nH]c2c(-c3ccccc3)c[nH]c2c1=O | -9 | 1 | -20 | -8 | 46*
O=C(Cn1c(=O)[nH]c2c(-c3ccc(F)cc3)c[nH]c2c1=O)NCc1ccc(F)cc1 | 1 | 13 | 1 | 12 | 32*
C=C/C(C)=C/[C@@]1(C)SC(=O)C(C)=C1O | 21 | -9 | 30 | 18 | 41*
O=C(Oc1ccc(F)cc1)c1cc(-c2ccc3c(c2)OCCO3)on1 | 0 | -91 | 7 | 1 | 55*
COc1ccc(CNC(=O)Cn2cnc(S(=O)(=O)N3CCCCC3)c2)cc1 | -1 | 2 | 3 | 0 | 0
Clc1ccc2ncc(-c3nnnn3-c3ccc4ccccc4c3)c(-c3ccccc3)c2c1 | 5 | -20 | 1 | 4 | 9
CC1(C)CC2CC(C)(CN2Cc2c(O)ccc3ccccc23)C1 (stereo not drawn) | 2 | 1 | -3 | 0 | 87*
Cn1c(NC(=O)c2ccccc2F)c(-c2ccc3c(c2)OCO3)c(=O)c2ccccc21 | -1 | 3 | 3 | 0 | 0
O=C1NCC2(C/C=C/CCOc3ccccc31)CCN(C(=O)c1ccnc(N3CCCC3)c1)CC2 | 0 | 10 | 42* | 4 | 7
O=C1Nc2ccccc2C(=O)C1C(c1ccc(Cl)cc1)C1C(=O)Nc2ccccc2C1=O (stereo not drawn) | 12 | 10 | 28 | 54* | 34*
O=C(Nc1ccc(Cl)cc1)c1noc2c1CCCC2 | 1 | 0 | 7 | 0 | 27
Cc1cc(NC(=O)CSc2ncc(-c3cccc([N+](=O)[O-])c3)n2-c2cccc(Cl)c2)no1 | -2 | 12 | 8 | 64* | 55*
CC(=O)C1=C(O)[C@]2(O)C(=O)c3c(c(C)c4ccc(C)c(O)c4c3O)C[C@H]2[C@@H](N)C1=O | 66* | 58* | 67* | -9 | -42
SMILES | UCHL1 block | USP7 inh | OTUD3 block | USP10 block | USP8 inh
O=C(Nc1ccccc1F)C1Cc2ccccc2N1C(=O)c1ccccc1 (stereo not drawn) | -4 | -4 | -22 | -6 | -6
O=C(c1ccc(-n2cncn2)cc1)N(Cc1ccco1)C1CCCC1 | 5 | -4 | 5 | 0 | 11
Cc1cc(-c2cnc(C)nc2C2CCN(C(=O)c3sc(C)nc3C)CC2)on1 | -1 | 0 | -3 | -4 | -5
Cn1c(=O)c2c(-c3ccccc3)n(-c3ccc4c(c3)OCCO4)cc2n(C)c1=O | -5 | -12 | -16 | 0 | 74*
Cc1cc(C(=O)COC(=O)c2ccc(C(C)(C)C)cc2)c(C)n1Cc1ccc2c(c1)OCO2 | 0 | 3 | 14 | 0 | 34*
CC(C)N1CCN(S(=O)(=O)c2ccc3c(c2)OCCCO3)CC1 | 3 | 1 | 2 | -3 | 0
COc1ccc(-c2n[nH]n3c2nc(=O)c2ccc(C(=O)NCc4ccco4)cc23)cc1 | 19 | 18 | 10 | 29 | 14
COc1ccc(OC)c(C(=O)Nc2ccc3c(c2)NC(=O)C(C)O3)c1 (stereo not drawn) | 1 | 1 | -5 | 2 | 2
O=C(Cn1cnc2c(cnn2-c2ccc(Cl)cc2)c1=O)NCc1ccccc1Cl | -4 | 5 | 36* | 8 | 16
CCCCOc1ccc(NC(=O)CCc2c(C)nc3nc[nH]n3c2=O)cc1 | 3 | 6 | 12 | 3 | 16
CC(C)C(=O)N1CCc2nc(C(=O)Nc3cccnc3)sc2CC1 | -1 | 0 | -3 | 1 | 1
Cc1nc2c(c(=O)c3ccccc3n2C)c(=O)n1Cc1ccco1 | -1 | -12 | 15 | -7 | -10
Cc1c(Cl)cccc1NC(=O)CSc1nc2cn(C)nc2c(=O)n1CC1CC1 | 1 | -11 | 2 | -4 | 43*
CCc1cccc(N2C(=O)c3ccccc3C2C(=O)NCc2ccccc2OC)c1 (stereo not drawn) | -3 | 1 | -1 | 19 | 32*
C[C@H]1[C@H](C)CCC23CC[C@]4(C)[C@@](C=CC5[C@@]6(C)CC[C@H](O)C(C)(C)[C@@H]6CC[C@]54C)(OC2=O)[C@H]13 (stereo partly drawn) | 2 | 8 | 32* | 20 | 1
COC(=O)c1cc2c(ccn2-c2ccc(F)cc2)n1CC(=O)N(C1CCCCC1)C1CCCCC1 | 0 | 8 | -4 | -5 | 17
CC(=O)N1C[C@H](Oc2ccccn2)[C@H]2C[C@@H]1CC[C@H]2N1CCOCC1 | 2 | 3 | 2 | -2 | -1
CCOC(=O)C1CCN(C(=O)CCC(=O)Nc2ccc3nc(N4CCN(CC)CC4)cc(C)c3c2)CC1 | -1 | 3 | 8 | -5 | 7
O=C(c1cc(-c2ccncc2)n(-c2ccc(F)cc2)n1)N1CCc2ccccc21 | 7 | 4 | 6 | 3 | 8
O=C(COc1cccc(C(=O)NCc2ccccc2)c1)Nc1ccc(Oc2ccccc2)cc1 | 1 | 10 | 40* | 11 | 10
COc1ccc(Nc2cc(-c3cccc(C(F)(F)F)c3)nc(-c3ccncc3)n2)cc1 | -1 | 3 | -3 | -3 | 38*
CN1[C@@H](CCC(=O)N2CCCC2)CNC(=O)[C@@H]2[C@H]1CCN2Cc1csnn1 | 2 | 3 | 10 | 1 | 1
O=C(c1cc(S(=O)(=O)Nc2ccc(Cl)cc2)ccc1Cl)N1CCCc2ccccc21 | 5 | -20 | -36 | 36* | -24
O=C(c1ccc(F)cc1)[C@@H]1[C@H](C(=O)OC(c2ccccc2)c2ccccc2)N2c3ccccc3C=CC2[C@@]12C(=O)Nc1ccccc12 (stereo partly drawn) | -29 | -34 | -123 | -9 | -13
CCCn1cnc2nc(CSc3ccccc3NC(=O)C(C)C)cc(=O)n21 | -6 | -1 | -4 | -1 | -23
CC(=O)Nc1ccc2nc(N3CCC(C(=O)N4CCN(C)CC4)CC3)cc(C)c2c1 | 5 | 4 | 15 | 0 | 31*
